Bioassay records (PubChem)
Shown is part of a subset that was picked to be rich in hits.
ALOX12 inh – blocks human arachidonate 12S-lipoxygenase; purified 12hLO, xylenol orange hydroperoxide absorbance; Potency, µM (series often up to 108 µM), without a hit: top-dose activity change, negative = inhibition, hits mostly inhibitors; P18054; 1.1% of 580,000 active; also: % is scaled to controls: 0 for no effect and ±100 for the full control effect
Target sequence (P18054 whole entry, looked up): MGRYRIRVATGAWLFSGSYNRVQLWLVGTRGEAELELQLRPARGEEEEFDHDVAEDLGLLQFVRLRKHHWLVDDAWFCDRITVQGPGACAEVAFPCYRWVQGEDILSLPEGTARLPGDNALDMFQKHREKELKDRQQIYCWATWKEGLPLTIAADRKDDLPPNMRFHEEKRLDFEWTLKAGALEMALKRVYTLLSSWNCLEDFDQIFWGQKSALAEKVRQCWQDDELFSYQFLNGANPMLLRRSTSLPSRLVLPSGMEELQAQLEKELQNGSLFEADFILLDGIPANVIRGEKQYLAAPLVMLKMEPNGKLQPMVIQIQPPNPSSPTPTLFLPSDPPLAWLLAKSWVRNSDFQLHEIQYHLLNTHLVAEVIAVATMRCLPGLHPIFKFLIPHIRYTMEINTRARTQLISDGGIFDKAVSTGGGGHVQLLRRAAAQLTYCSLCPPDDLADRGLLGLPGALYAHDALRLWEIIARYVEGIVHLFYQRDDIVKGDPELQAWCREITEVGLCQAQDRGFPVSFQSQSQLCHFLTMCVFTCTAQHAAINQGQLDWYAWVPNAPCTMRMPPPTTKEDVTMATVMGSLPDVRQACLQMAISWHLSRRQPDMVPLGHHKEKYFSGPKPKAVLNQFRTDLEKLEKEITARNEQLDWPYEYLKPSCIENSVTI
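Purified human 12hLO (150 nM final) in 25 mM Hepes, 0.01% Triton X-100, pH 7.0 was preincubated 15 min at room temperature with compound. Then 40 uM arachidonic acid was added, 30 min. Hydroperoxide was read by Fe-XO absorbance ratio 573/405 nm.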
G9a block – G9a (human) methyltransferase inhibition; Q96KQ7; G9a H3K9 monomethylation, AlphaScreen, 2 h; Potency, µM (titrated, usually from 102 µM), for inactives: at the top dose activity, negative = inhibition, most hits filed as inhibitors; 8.8% of 350,000 active; AID 504332; also: % is scaled to controls: 0 for no effect and ±100 for the full control effect; nearly all actives have a fitted effect of over 75% in size
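Quantitative HTS format: methyltransferase activity on a biotin-tagged H3K9 peptide is measured by AlphaScreen, using a rabbit anti-monomethyl-H3K9 antibody with streptavidin donor and anti-IgG acceptor beads. Final levels are 20 nM enzyme, 500 nM peptide, 20 uM SAM; 2 h RT.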
Sfp inh – Sfp phosphopantetheinyl transferase inhibition | 3.5% of 310,000 active | Q9F4F7 | Biochemical Sfp PPTase activity, qHTS | Potency, µM, for inactives: largest response in the series, negative = inhibition, hits mostly inhibitors;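 also: the enzyme is Sfp with the accession as filed and its product quenches rhodamine fluorescence; 0% = enzyme reaction without inhibitor and -100% = no enzyme wells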
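After 15 min at room temperature with compound, 15 nM Sfp received 5 uM rhodamine-CoA plus 12.5 uM BHQ-2-ybbR (50 mM Hepes pH 7.6, 10 mM MgCl2). Rate came from the fluorescence difference over 30 min, ex 525/em 598 nm.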
Glioma ERSR ind – inducers of ER stress response in human glioma cells. 0.02% of 420,000 active. U87-MG GRP78 promoter luciferase reporter, 16 h. Potency, µM, for the others: at the top dose activation, most hits filed as activators. AID 602332; also: series mostly up to about 76 µM; % of control where 0% means no effect; nearly all actives have a fitted effect of over 35% in size
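Stably transfected U87-MG glioma cells carrying a GRP78-based luciferase sensor; 16 h compound incubation. Luminescence end-point read 10 min after Bright-Glo addition at room temperature.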
VDR inh – blocks the human vitamin D receptor | P11473 | VDR-SRC2-3 peptide fluorescence polarization, 2 h | Potency, µM, for inactives: max response, negative = inhibition, actives largely listed as inhibitors | 0.93% of 400,000 active | AID 504847; also: % is scaled to controls: 0 for no effect and ±100 for the full control effect
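Two reagent solutions held at 4 deg C in the dark were dispensed, compounds pinned at 23 nl, and the mixture incubated 2 h at room temperature. Read-out: fluorescence polarization of VDR–SRC2-3 peptide binding.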
Numbers without * were called inactive; ? = inconclusive; · = not tested or not shown; [ ] = dose if it differs, or a comment. Calls follow the shape of the dose curve; as a rule, active = well fitted curve in the direction sought with a large enough effect; inconclusive = small, poorly fitted or top-dose-only effect, or another doubt; inactive = no such curve, though single readings can be large; an effect the other way counts as inactive or inconclusive. Potency is read from the fitted curve at half-maximal effect.

SMILES	ALOX12 inh	G9a block	Sfp inh	Glioma ERSR ind	VDR inh
CCOC(=O)N/N=C1\c2ccccc2C2(O)NC(=O)NC12O (centres undefined)	0%	·	·	·	·
O=C(Nc1c(C(=O)NC2CCCCC2)cnn1-c1ccccc1)c1ccccc1	-24%	·	·	·	·
O=[N+]([O-])c1ccc(S(=O)(=O)NN=Cc2ccc3c(c2)OCO3)cc1	-18%	·	·	6%	-12%
CN1CCS/C1=C/C=C1\SC(=S)N(CC(=O)O)C1=O	-16%	45µM*	?	-5%	-16%
Cc1csc(NC(=O)c2cccnc2Cl)n1	?	·	·	2%	5%
N#Cc1ccsc1NC(=O)COc1ccc(-c2nnco2)cc1	21%	40µM*	-29%	-2%	13%
COC(=O)c1ccccc1S(=O)(=O)N(CCCN1CCOCC1)Cc1cccs1	22%	7.9µM*	4%	-3%	13%
COc1ccccc1NC1=C(Cl)C(=O)N(C2CCCCC2)C1=O	?	45µM*	-15%	-2%	-11%
Cc1ccccc1S(=O)(=O)N1C[C@@H]2CCCN3CCC[C@@H]([C@H]23)[C@H]1CCCC(=O)NCC1CC1	-2%	·	·	·	·
CN1CCC(N(C)S(=O)(=O)c2ccc(NC(=O)COc3cccc(Cl)c3)cc2)CC1	-6%	40µM*	·	0%	-10%
Fc1ccc(Nc2nc(N/N=C/c3ccco3)nc(N3CCCCC3)n2)cc1	-11%	40µM*	0%	2%	-5%
COc1ccc(/C=N/Nc2nc(-c3cccc(S(=O)(=O)N4CCCC4)c3)cs2)cc1OC	-4%	13µM*	-17%	-1%	7%
CCOC(=O)C1(Cc2ccccc2C(F)(F)F)CCN(CCCn2cccn2)CC1	-15%	-3%	6%	-2%	-7%
O=C(Oc1ccc2c(=O)c(Cl)coc2c1)c1ccncc1	0%	35µM*	-18%	-2%	4%
CC(Cc1ccc(Cl)cc1)NC(=O)c1ccc[n+]([O-])c1 (centres undefined)	-2%	·	·	·	·
Cc1ccc(-n2c(C)c([N+](=O)[O-])c3ccc(O)cc32)cc1	7%	50µM*	18µM*	·	·
Cc1cc([N+](=O)[O-])ccc1NCc1cccc2ccccc12	-2%	·	·	-1%	-9%
CCN(CC)S(=O)(=O)c1ccc2c(c1)nc(SCn1nnc3ccccc3c1=O)n2CC	0%	45µM*	3%	-4%	-4%
Cc1nnc(SCc2cc(=O)n3cccc(C)c3n2)s1	-12%	3%[59 µM]	·	-5%	10%
COc1ccc(/C=N/Nc2cc(C)nc3ccc(OC)cc23)c(OC)c1	?	45µM*	50µM*	-5%	0%
Cc1cc(NC(=O)C(C)(C)Oc2nn(CCOc3ccccc3)c3ccccc23)n(C)n1	-25%[176 µM]	·	·	·	·
CC(Nc1cccc([N+](=O)[O-])c1)C(=O)Nc1ccc(S(=O)(=O)N2CCCC2)cc1 (centres undefined)	-4%	50µM*	·	-7%	-2%
COc1ccc(N2CCN(C(=O)c3ccc(C)c(NC(=O)C4=C(C)OCCS4)c3)CC2)cc1	-28%	40µM*	9%	2%	-9%
OCC[C@@H]1C[C@H](O)[C@@H](O)[C@@]2(CCCc3ccccc3O2)O1	-33%	28µM*	-6%	-5%	-4%
COc1ccc(C(=O)CSC2=C(C#N)C3(CCCCC3)C(C#N)=C(N)N2)cc1	-27%	?	6%	-2%	13%
SMILES	ALOX12 inh	G9a block	Sfp inh	Glioma ERSR ind	VDR inh
O=C(NC1CCC(c2ccccc2)CC1)c1ccc(Cl)nc1 (centres undefined)	-15%	·	·	·	·
Cc1nc(NC(=O)c2ccccc2)sc1-c1csc(Nc2ccc(Cl)cc2Cl)n1	·	25µM*	-19%	·	·
CCCCCC1=CCC/C1=N\NC(=O)c1cccnc1	4%	·	·	·	·
COc1ccc(CCNC2CC(=O)N(CCc3ccccc3)C2=O)cc1 (centres undefined)	18%	6%[12.7 µM]	-11%	-3%	-8%
Oc1ccc(-c2csc(-c3cccnc3)n2)cc1O	10%	·	?	-2%	26%
COC(=O)Nc1ccc2c(c1)OCO2	5%	?	3%	-1%	7%
COc1cccc(C2c3[nH]c4ccccc4c3CCN2Cc2cccn2-c2ncccn2)c1 (centres undefined)	-15%	40µM*	2%	-3%	18%
CCOc1ccc(N=Nc2c(N)[nH][nH]c2=O)cc1	?	3.5µM*	-15%	1%	-1%
CN(C(=O)c1cccc(Cl)c1)C1CCCCC1	6%	·	·	·	·
O=S(=O)(c1cccc(Cl)c1)N1CN(CC2CCCO2)c2nc3ccccc3nc21 (centres undefined)	?	·	2%	0%	-25%
CN(CC(=O)Nc1ccc(C#N)cc1)CC(=O)Nc1ccc(N2CCOCC2)cc1	-15%	?	4%	-5%	-20%
COc1ccc(/C=N/n2c(-c3n[nH]c4c3CCC4)n[nH]c2=S)c(OC)c1OC	?	1.3µM*	-20%	-3%	-27%
Cc1ccc(C(=O)NC2CC2)cc1NC(=O)NC1CCC(C)CC1 (centres undefined)	8%	·	·	·	·
OC1(CNCc2cc(C(F)(F)F)ccc2F)CNCCOC1 (centres undefined)	35%	·	·	·	·
COc1ccc(CN2CCN(C(=O)c3cc4ccc(OC)cc4nc3C)CC2)cc1	37%	·	·	·	·
Cn1c(=O)c(=O)n(C)c2cc(N3CCOCC3)c(NS(=O)(=O)c3ccc(F)c(Cl)c3)cc21	?	-41%[59 µM]	10%	-2%	-25%
Nc1nccnc1C(=O)NCc1cn2ccccc2n1	20%	·	·	·	·
Cc1ccc(NC(=O)C2=COCCO2)cc1Cl	-17%	·	·	·	·
O[C@@H]1C[C@@H](c2nnc3n2CCN(CC2CCCCC2)C3)N(Cc2ccccc2)C1	13%	·	·	·	·
COc1ccc(-c2nnc(SCC(=O)Nc3ccc(Cl)cc3)n2C)cc1	-1%	20%[59 µM]	14%	-2%	-3%
CCn1c(SCC(=O)c2ccc(O)c(O)c2)nnc1-c1ccccc1	?	14µM*	-18%	1%	-7%
O=C(O)c1cc(NN=Nc2ccc(Br)cc2)cc([N+](=O)[O-])c1	?	32µM*	7%	?	-17%
NS(=O)(=O)c1ccc(Nc2nc(-c3ccc4ccccc4c3)cs2)cc1	?	35µM*	4%	4%	5%
CCOC(=O)c1c(C)oc2c1c(C=NCCC(=O)O)c(O)c1ccccc12	0%	50µM*	-7%	-7%	-12%
COc1ccc2c(c1)C1=NN(/C(C)=C/C(C)=O)C(c3ccc(F)cc3)C1CC2 (centres undefined)	?	-14%[59 µM]	-8%	7%	?
SMILES	ALOX12 inh	G9a block	Sfp inh	Glioma ERSR ind	VDR inh
COCCCNC(=S)NNC(=S)Nc1ccc(OC)cc1	-36%	·	50µM*	1%	?
Clc1ccc(Cn2ncc3c(NCc4ccccc4)ncnc32)cc1	-19%	-3%	-4%	-2%	-9%
CCOC(=O)c1c(NC(=O)CCC(=O)O)sc2c1CCCCC2	?	7.9µM*	?	-5%	?
O=C(N/C(=C/c1cccc(Br)c1)c1nc(=S)[nH][nH]1)c1ccccc1	35µM*	?	-5%	3%	-17%
COc1ccc(C(=O)CCN2CCc3cc(OC)c(OC)cc3C2)cc1	31%	13µM*	-10%	-18%	?
CCN(CC)CCN1C(=O)C(=O)/C(=C(/O)c2c(C)[nH]c(C(=O)OC)c2C)C1c1ccc(OC)cc1 (centres undefined)	?	79µM*	-6%	-2%	-26%
